PubChem BioAssay (EPA / NIEHS)
Records with an inconclusive call do not appear. Activity calls are given as the source filed them. The calls were made as follows, unless noted: active = hit-call score of the fitted dose curve at least 0.9, where 1 is the maximum; inactive = score below 0.9.

Assays:
[1] = ACEA_ER_80hr: ACEA Biosciences xCELLigence Real-Time Cell Analysis on Estrogen Receptor Agonism for Proliferation (AID 2282667; active = hit-call score of the fitted dose curve at least 0.9, where 1 is the maximum); conditions: T47D proliferation, impedance (xCELLigence), 80 h
Procedure, shortened: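 Estrogen-driven proliferation is captured as electrode impedance in T47D cells 80 h after compound addition. Test articles ran at 8 concentrations, 1:4 dilutions from 100 uM final, in two replicate plates.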

[2] = ATG_CRE_CIS: Attagene CIS-FACTORIAL HepG2 Assay for human cAMP Responsive Element (CRE) binding protein 3 (AID 2282926); conditions: HepG2 CRE cis-reporter, Attagene multiplexed mRNA; actives raise or lower the signal
Procedure, shortened: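 Transfected HepG2 were treated for 24 hours, then RNA was extracted and reporter cDNA amplified with sequence-specific primers. Labelled fragments were separated by capillary electrophoresis, and the CRE signal was fitted bidirectionally with DMSO as baseline.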

[3] = target: CCAAT/enhancer-binding protein beta (Homo sapiens) (UniProt P17676); assay: ATG_C_EBP_CIS: Attagene CIS-FACTORIAL HepG2 Assay for human CCAAT/Enhancer Binding Protein (C/EBP) beta (AID 2282927); conditions: HepG2 Attagene cis-factorial transcription factor reporter; actives raise or lower the signal
CCAAT/enhancer-binding protein beta (Homo sapiens), sequence (P17676 whole entry, looked up): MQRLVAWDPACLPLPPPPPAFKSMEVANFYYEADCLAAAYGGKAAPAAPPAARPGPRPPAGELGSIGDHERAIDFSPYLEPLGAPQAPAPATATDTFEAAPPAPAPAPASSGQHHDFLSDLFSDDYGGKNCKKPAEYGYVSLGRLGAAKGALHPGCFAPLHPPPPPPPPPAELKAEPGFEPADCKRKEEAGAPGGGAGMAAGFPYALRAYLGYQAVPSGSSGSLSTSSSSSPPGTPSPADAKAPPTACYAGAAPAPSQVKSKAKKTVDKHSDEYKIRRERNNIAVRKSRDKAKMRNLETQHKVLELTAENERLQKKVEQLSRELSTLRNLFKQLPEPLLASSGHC
Procedure, shortened: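 HepG2, transient MRTU transfection, 24 h treatment. RT-PCR plus CE fluorescence; DMSO negative control, bidirectional fit.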

[4] = ATG_CMV_CIS: Attagene CIS-FACTORIAL HepG2 Assay for human CMV (Internal Marker) (AID 2282928); conditions: HepG2 CMV promoter reporter, transcription factor profiling; actives raise or lower the signal;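 also: endpoint acts as a background internal control marker rather than a target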
Procedure, shortened: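 Cell system: HepG2, transiently transfected multiple reporter units under cis promoters. Exposure: 24 h. Detection: RT-PCR, FAM labeling, HpaI digestion, capillary electrophoresis. Analysis: bidirectional, DMSO baseline.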

[5] = ATG_DR4_LXR_CIS: Attagene CIS-FACTORIAL HepG2 Assay for human Liver X Receptor (LXR), DR4 submotif (AID 2282929); conditions: HepG2 Attagene DR4 cis-reporter, mRNA transcription; actives raise or lower the signal
Procedure, shortened: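 Readout: reporter transcript fluorescence after RT-PCR and capillary electrophoresis, fitted bidirectionally against DMSO controls. Human HepG2 liver cells carried transiently transfected multiplexed reporter constructs; endogenous transcription factor activity measured 24 h post-dosing.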

[6] = target: Aryl hydrocarbon receptor (Homo sapiens) (UniProt P35869); assay: ATG_Ahr_CIS: Attagene CIS-FACTORIAL HepG2 Assay for human Aryl Hydrocarbon Receptor (Ahr) (AID 2282930); conditions: HepG2 AhR cis-factorial reporter transcription; actives raise or lower the signal
Aryl hydrocarbon receptor (Homo sapiens), sequence (P35869 whole entry, looked up): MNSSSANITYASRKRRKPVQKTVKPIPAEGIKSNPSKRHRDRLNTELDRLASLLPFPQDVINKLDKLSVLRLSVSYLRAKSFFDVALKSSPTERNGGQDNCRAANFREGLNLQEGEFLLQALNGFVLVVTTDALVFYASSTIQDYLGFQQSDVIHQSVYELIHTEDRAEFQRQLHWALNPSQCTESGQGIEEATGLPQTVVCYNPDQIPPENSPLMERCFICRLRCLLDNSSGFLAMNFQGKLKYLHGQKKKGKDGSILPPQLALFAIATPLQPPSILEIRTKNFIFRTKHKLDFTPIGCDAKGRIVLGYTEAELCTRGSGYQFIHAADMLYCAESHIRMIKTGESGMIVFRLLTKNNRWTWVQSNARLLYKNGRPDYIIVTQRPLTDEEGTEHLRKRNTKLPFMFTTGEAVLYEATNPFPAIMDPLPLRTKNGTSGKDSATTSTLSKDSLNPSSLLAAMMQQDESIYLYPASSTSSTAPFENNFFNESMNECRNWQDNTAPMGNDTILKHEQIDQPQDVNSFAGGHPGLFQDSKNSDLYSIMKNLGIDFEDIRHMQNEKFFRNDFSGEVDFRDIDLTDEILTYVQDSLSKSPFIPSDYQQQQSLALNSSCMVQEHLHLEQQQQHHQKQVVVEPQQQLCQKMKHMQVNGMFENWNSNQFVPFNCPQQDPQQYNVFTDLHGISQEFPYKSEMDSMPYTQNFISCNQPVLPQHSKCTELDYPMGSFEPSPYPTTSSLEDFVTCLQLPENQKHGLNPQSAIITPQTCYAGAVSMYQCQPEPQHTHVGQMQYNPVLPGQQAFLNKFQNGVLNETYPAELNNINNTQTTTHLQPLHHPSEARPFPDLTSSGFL
Procedure, shortened: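 Endogenous factor activity is tracked through cis-promoter reporter units transfected into HepG2 cells. Transcript levels at 24 h are read by fluorescent RT-PCR and capillary electrophoresis, with activity in either direction scored relative to DMSO.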

[7] = ATG_AP_1_CIS: Attagene CIS-FACTORIAL HepG2 Assay for human Activator Protein 1 (AP-1) (AID 2282931); conditions: HepG2 Attagene cis-factorial AP-1 reporter mRNA; actives raise or lower the signal
Procedure, shortened: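 Reporter transcripts were measured 24 h after dosing by RT-PCR and capillary electrophoresis of fluorescent fragments. Cells: HepG2 carrying transfected cis-regulated reporter constructs reading endogenous factor activity. Gain or loss fitted against DMSO.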

[8] = ATG_AP_2_CIS: Attagene CIS-FACTORIAL HepG2 Assay for human Activator Protein 2 (AP-2) (AID 2282932); conditions: HepG2 AP-2 cis-reporter, Attagene transcription factor profiling; actives raise or lower the signal
Procedure, shortened: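 HepG2 cells transiently transfected with cis-element reporter units and exposed for 24 h. Reporter mRNA measured by RT-PCR, FAM labelling, HpaI digestion and capillary electrophoresis. Changes in either direction fitted relative to DMSO.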

[9] = ATG_BRE_CIS: Attagene CIS-FACTORIAL HepG2 Assay for human Bone Morphogenetic Protein (BMP) Response Element (BRE) (AID 2282933); conditions: HepG2 BMP response element reporter, Attagene transcription factor profiling; actives raise or lower the signal
Procedure, shortened: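 Endogenous transcription factor activity read in transiently transfected HepG2 cells after 24 h chemical exposure. Bidirectional curve fitting against DMSO; readout is reporter transcript level by RT-PCR with capillary electrophoresis of labelled products.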

[10] = target: Retinoic acid receptor alpha (Homo sapiens) (UniProt P10276); assay: ATG_DR5_RAR_CIS: Attagene CIS-FACTORIAL HepG2 Assay for human Retinoic Acid Receptor Alpha (RARE), DR5 submotif (AID 2282934); conditions: HepG2 Attagene cis-factorial RARE DR5 reporter, mRNA; actives raise or lower the signal;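 as to AC50: reporter responds to endogenous RAR alpha beta and gamma in HepG2 not RARA alone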
Retinoic acid receptor alpha (Homo sapiens), sequence (P10276 whole entry, looked up): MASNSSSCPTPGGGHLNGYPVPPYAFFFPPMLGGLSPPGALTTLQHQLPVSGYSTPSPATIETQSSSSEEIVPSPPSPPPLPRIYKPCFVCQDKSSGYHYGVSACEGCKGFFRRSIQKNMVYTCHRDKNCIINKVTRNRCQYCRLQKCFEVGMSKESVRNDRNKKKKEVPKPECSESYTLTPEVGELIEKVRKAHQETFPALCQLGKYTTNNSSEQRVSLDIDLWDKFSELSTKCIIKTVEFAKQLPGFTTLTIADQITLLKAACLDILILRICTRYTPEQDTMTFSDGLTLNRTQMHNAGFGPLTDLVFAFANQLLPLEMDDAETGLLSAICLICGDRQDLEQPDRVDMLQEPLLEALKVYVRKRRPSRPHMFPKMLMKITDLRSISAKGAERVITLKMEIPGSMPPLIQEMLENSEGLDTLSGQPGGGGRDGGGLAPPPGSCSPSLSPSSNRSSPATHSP
Procedure, shortened: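 After 24 h of chemical exposure, transiently transfected HepG2 cells were lysed for total RNA; the DR5-regulated reporter transcript was quantified via RT-PCR and capillary electrophoresis, with activity fitted bidirectionally against DMSO.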

[11] = target: Transcription factor E2F1 (Homo sapiens) (UniProt Q01094); assay: ATG_E2F_CIS: Attagene CIS-FACTORIAL HepG2 Assay for human E2F Transcription Factor 1 (AID 2282935); conditions: HepG2 Attagene cis-reporter, E2F reporter RNA transcripts; actives raise or lower the signal
Transcription factor E2F1 (Homo sapiens), sequence (Q01094 whole entry, looked up): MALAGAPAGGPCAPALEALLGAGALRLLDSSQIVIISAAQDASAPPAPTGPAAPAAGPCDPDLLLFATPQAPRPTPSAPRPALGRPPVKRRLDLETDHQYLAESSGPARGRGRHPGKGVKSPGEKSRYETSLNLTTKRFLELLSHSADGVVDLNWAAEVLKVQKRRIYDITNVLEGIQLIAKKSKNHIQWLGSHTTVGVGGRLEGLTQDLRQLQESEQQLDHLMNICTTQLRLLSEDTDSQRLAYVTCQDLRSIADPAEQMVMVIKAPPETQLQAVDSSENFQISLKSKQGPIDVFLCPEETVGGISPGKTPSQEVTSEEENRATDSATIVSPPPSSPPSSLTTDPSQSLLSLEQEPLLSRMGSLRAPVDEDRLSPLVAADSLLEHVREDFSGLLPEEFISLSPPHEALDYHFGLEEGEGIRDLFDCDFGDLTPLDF
Procedure, shortened: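 Endogenous E2F1 activity read through cis-promoter reporter units transfected into HepG2. After 24 h compound treatment, reporter mRNA measured by RT-PCR, HpaI digestion and capillary electrophoresis. Bidirectional fit versus DMSO.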

[12] = ATG_E_Box_CIS: Attagene CIS-FACTORIAL HepG2 Assay for human Enhancer Box (E-box) (AID 2282936); conditions: HepG2 E-box cis-reporter transcription, actives raise or lower the signal
Procedure, shortened: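 HepG2 cells transiently transfected with multiplexed cis-element reporter units, dosed 24 h; reporter mRNA quantified by RT-PCR, 6-FAM labelling, HpaI digestion and capillary electrophoresis. E-box (USF1) signal fitted bidirectionally vs DMSO.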

[13] = ATG_M_61_CIS: Attagene CIS-FACTORIAL HepG2 Assay for M61 Transcription Factor (Internal Marker) (AID 2282937); conditions: HepG2 Attagene CIS-FACTORIAL M61 internal marker reporter; actives raise or lower the signal
Procedure, shortened: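 Readout: fluorescent reporter mRNA fragments resolved by capillary electrophoresis after RT-PCR. Transiently transfected human HepG2 cells carried MRTU constructs reporting endogenous TF activity; 24 h chemical exposure; gain or loss of signal fitted relative to DMSO.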

[14] = ATG_EGR_CIS: Attagene CIS-FACTORIAL HepG2 Assay for human Early Growth Response 1 (EGR1) (AID 2282938); conditions: HepG2 Attagene CIS-FACTORIAL EGR reporter mRNA; actives raise or lower the signal
Procedure, shortened: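 Read-out: fluorescent reporter-mRNA fragments resolved by capillary electrophoresis after RT-PCR, 24 h post-dose in transiently transfected HepG2. Endogenous transcription-factor activity reported via cis-element-regulated reporter units; gain or loss fitted relative to DMSO.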

[15] = ATG_M_19_CIS: Attagene CIS-FACTORIAL HepG2 Assay for M19 Transcription Factor (Internal Marker) (AID 2282939); conditions: HepG2 Attagene CIS-FACTORIAL M19 internal marker reporter; actives raise or lower the signal
Procedure, shortened: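 Internal marker readout, fitted in both directions against DMSO, from HepG2 cells carrying transfected cis-element reporter constructs; RT-PCR and capillary electrophoresis of reporter mRNA after 24 h exposure.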

[16] = ATG_ERE_CIS: Attagene CIS-FACTORIAL HepG2 Assay for Estrogen Response Element (ERE) (AID 2282940); conditions: HepG2 ERE cis-reporter, Attagene RNA transcript; actives raise or lower the signal
Procedure, shortened: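 After 24 h compound treatment, RNA from transfected HepG2 cells was reverse-transcribed, reporter cDNA PCR-amplified, FAM-labelled, HpaI-cut and resolved by capillary electrophoresis. ERE-driven cis reporter transcripts reflect endogenous factors; gain or loss scored against DMSO.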

[17] = ATG_Ets_CIS: Attagene CIS-FACTORIAL HepG2 Assay for human Erythroblast Transformation Specific (ETS) (AID 2282941); conditions: HepG2 ETS cis-reporter transcription, actives raise or lower the signal
Procedure, shortened: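 After transient cis-reporter transfection, HepG2 cells receive test chemical for 24 h. Reporter mRNA levels, measured by RT-PCR and capillary electrophoresis fluorescence, are analysed bidirectionally relative to the DMSO baseline.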

[18] = target: Hepatocyte nuclear factor 3-beta (Homo sapiens) (UniProt Q9Y261); assay: ATG_FoxA2_CIS: Attagene CIS-FACTORIAL HepG2 Assay for human Forkhead box A2 (FOXA2) (AID 2282942); conditions: HepG2 cis-reporter transcription factor activity, 24 h; actives raise or lower the signal
Hepatocyte nuclear factor 3-beta (Homo sapiens), sequence (Q9Y261 whole entry, looked up): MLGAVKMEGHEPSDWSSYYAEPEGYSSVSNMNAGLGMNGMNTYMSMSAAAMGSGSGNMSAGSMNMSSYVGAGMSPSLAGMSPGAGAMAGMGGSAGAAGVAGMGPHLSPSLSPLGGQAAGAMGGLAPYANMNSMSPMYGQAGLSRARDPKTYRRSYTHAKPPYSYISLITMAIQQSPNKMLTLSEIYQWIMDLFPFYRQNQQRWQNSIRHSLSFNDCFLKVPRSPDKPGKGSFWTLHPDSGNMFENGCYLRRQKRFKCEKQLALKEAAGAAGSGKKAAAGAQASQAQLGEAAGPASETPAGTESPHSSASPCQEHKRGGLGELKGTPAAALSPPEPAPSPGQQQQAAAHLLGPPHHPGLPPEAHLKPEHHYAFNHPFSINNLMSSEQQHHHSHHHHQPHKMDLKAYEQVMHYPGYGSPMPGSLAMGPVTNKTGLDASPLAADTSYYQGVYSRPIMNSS
Procedure, shortened: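 Readout: fluorescent reporter transcripts resolved by capillary electrophoresis after RT-PCR. Transiently transfected HepG2, 24 h compound exposure, endogenous TF activity at cis promoter elements. Gain or loss of signal fitted relative to DMSO.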

[19] = ATG_FoxO_CIS: Attagene CIS-FACTORIAL HepG2 Assay for human Forkhead box O (FoxO) (AID 2282943); conditions: HepG2 Attagene cis-reporter, FoxO element, mRNA; actives raise or lower the signal
Procedure, shortened: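 Transfected HepG2 reporter cells exposed to test chemical for 24 h; reporter RNA measured by reverse transcription, PCR and fluorescent capillary electrophoresis; curves fitted for increases and decreases against DMSO.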

[20] = ATG_GATA_CIS: Attagene CIS-FACTORIAL HepG2 Assay for human GATA Binding Protein (AID 2282944); conditions: HepG2 GATA cis-element reporter, Attagene multiplex mRNA; actives raise or lower the signal
Procedure, shortened: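 Reporter transcripts from a GATA cis-regulated unit, among multiplexed reporters in transfected HepG2 cells, were measured by RT-PCR with capillary electrophoresis after 24 h dosing. Induction or loss scored relative to DMSO.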

Measured: AC50

O=C(O)C(F)(F)C(F)(F)C(F)(F)C(=O)O
inactive: all assays above

CSc1ccc(Cl)cc1
not listed: [18]
inactive: all other assays above

CCCCCCCCCCCC(=O)Cl
active: [5] 163 µM | [7] 82.8 µM | [10] 65.6 µM
inactive: all other assays above

COC(=O)c1ccc(C=O)cc1
active: [6] 105 µM
inactive: all other assays above

Brc1ccccn1
inactive: all assays above

CC1=CCC(=O)O1
inactive: all assays above

Nc1cc([N+](=O)[O-])cc(Cl)c1O
inactive: all assays above
